# Experimental data as given in PubChem BioAssay AID588689 (Southern Research Specialized Biocontainment Screening …, 2011).
# The campaign covered roughly 340,000 compounds. About 1,000 (0.29%) were called active. No stated cut-off is given here; in the data, inconclusive means inhibition above about 29% without an active follow-up result; inactive means below that. Not all results are given here. Measured potencies and affinities stand elsewhere.
# Biological target: Genome polyprotein (Dengue virus type 2 (strain 16681-PDK53)) (UniProt P29991)
# Experiment: Dengue-2 NS5 methyltransferase inhibitors, primary screen, biochemical, confirmation dose response (AID 588689)
# Conditions: Dengue-2 NS5 methyltransferase capping enzyme assay, at 25 µM, stronger effect = higher value
SMILES,inhibition,inhibition (measured here: pilot screen replicate inhibition) [%]
CCCc1nc(SCC(=O)Nc2nc3c(s2)CCCC3)c2ccccc2n1,2.76% (inactive),–
COc1ccc(N2C(=O)CSC2c2ccccc2[N+](=O)[O-])cc1 (stereo not drawn),0.75% (inactive),–
O=C1c2cccc([N+](=O)[O-])c2C(=O)N1c1ccccc1,0% (inactive),–
COc1cc(/C=C2/C(=O)NN(c3ccc(C)c(Cl)c3)C2=O)cc([N+](=O)[O-])c1O,69.8% (inactive),–
O=C1NN(c2ccccc2)C(=O)/C1=C\c1ccc2c(c1)OCO2,15.1% (inactive),–
CCOc1ccc(C(=O)N/N=C/c2ccccc2[N+](=O)[O-])cc1,-7.26% (inactive),–
CN1C/C(=C/c2ccccc2[N+](=O)[O-])C(=O)/C(=C\c2ccccc2[N+](=O)[O-])C1,1.54% (inactive),–
CCOc1ccc(N2C(=O)C(=O)/C(=C(/O)c3ccccc3)C2c2ccccc2[N+](=O)[O-])cc1 (stereo not drawn),13.8% (inactive),–
COc1ccc(C(=Cc2ccccc2[N+](=O)[O-])C(=O)O)cc1,-6.2% (inactive),–
CCc1noc(C)c1C(=O)NCCc1ccc(OC)c(OC)c1,-2.74% (inactive),–
CCOC(=O)C1C(C)=C(Nc2ccc(OC)cc2)C(=O)N1c1ccc(OC)cc1 (stereo not drawn),-2.18% (inactive),–
O=C(Cn1cc([N+](=O)[O-])cn1)NCc1ccccc1Cl,-6.16% (inactive),–
Cc1c(C2(O)CCCCC2)[nH]c2ccc(C#N)cc12,1.37% (inactive),–
O=C(O)/C=C\c1cc2c(cc1[N+](=O)[O-])OCO2,4.71% (inactive),–
CC1(C)OC(C)(C)/C(=C\c2ccccc2[N+](=O)[O-])C1=O,-3.9% (inactive),–
O=C1NC(=O)C(=Cc2ccccc2[N+](=O)[O-])S1,13.1% (inactive),–
O=C1NC(=S)N/C1=C/c1cc2c(cc1[N+](=O)[O-])OCO2,6.53% (inactive),–
CCOC(=O)N1CCC(NC(=O)CSCc2nc(-c3ccccc3Cl)oc2C)CC1,-1.81% (inactive),–
CCc1ccc(C)[n+](CC(=O)c2cccs2)c1,-10.5% (inactive),–
O=C(c1cccnc1)N1CCN(S(=O)(=O)c2cccc(Cl)c2)CC1,2.63% (inactive),–
Cc1cccc(CCNS(=O)(=O)c2ccc3c(c2)NC(=O)CS3)c1,-3.63% (inactive),–
CSCCC(NC(N)=O)C(=O)Nc1ccc2ccccc2c1 (stereo not drawn),3.12% (inactive),–

SMILES,inhibition,inhibition (measured here: pilot screen replicate inhibition) [%]
NC(=O)c1ccc(NC(=O)CNc2cc(S(=O)(=O)N3CCOCC3)ccc2N2CCCC2)cc1,-2.57% (inactive),–
CCN(CC)C(=O)c1ccccc1NC(=O)CN1C(=O)c2ccccc2S1(=O)=O,-2.2% (inactive),–
O=C1/C(=C\c2cccc(O)c2)SC(=S)N1Cc1ccccc1,-14.8% (inactive),–
O=C(O)COc1cccc(/C=C2/SC(=S)N(Cc3ccccc3)C2=O)c1,13.1% (inactive),–
O=C(O)CN1C(=O)/C(=C\c2cccc(OC(=O)c3ccco3)c2)SC1=S,2.44% (inactive),–
CN1C(=O)/C(=C\c2cccc(OCc3ccccc3)c2)SC1=S,5.28% (inactive),–
COc1cccc(/C=C2/SC(=S)N(CC(=O)NNC(=O)c3ccccc3OC)C2=O)c1,4.13% (inactive),–
O=C(CN1C(=O)/C(=C/c2cccc(Cl)c2)SC1=S)NC1C=CS(=O)(=O)C1 (stereo not drawn),-2.72% (inactive),–
COc1cccc(/C=C2/SC(=S)N(CC(=O)NNC(=O)c3ccccc3O)C2=O)c1,2.67% (inactive),–
CC(=O)NNC(=O)CN1C(=O)/C(=C/c2ccccc2)SC1=S,-2.32% (inactive),–
COc1ccccc1CC(=O)OCC(=O)N1CCN(c2ccc(F)cc2)CC1,-10.1% (inactive),–
Cc1[nH]c(C)c(S(=O)(=O)N2CCN(c3cccc(Cl)c3)CC2)c1C(=O)N1CCCCC1,-6.81% (inactive),–
CC(C)CCN(C(=O)C1CCCC1)c1c(N)n(Cc2ccccc2)c(=O)[nH]c1=O,0.73% (inactive),–
COCCn1c(C)cc(C(=O)CSc2nnnn2C2CCCC2)c1C,-0.76% (inactive),–
CCOP(=O)(OCC)c1nc(/C=C/c2ccccc2)oc1NCc1ccc(OC)cc1,-2.05% (inactive),–
O=S(=O)(Cc1ccccc1)Nc1ccccc1,1.96% (inactive),-2.12
Cc1ccc(NS(=O)(=O)Cc2ccccc2)nc1,-2.96% (inactive),–
CNC(=O)NC(=S)NC(=O)c1ccccc1Cl,2.96% (inactive),–
Cc1ccc2c(c1)c(C1=NC(=S)NC1=O)c(O)n2C,-5.15% (inactive),–
COc1cc2c3c(c1)c(C1=NC(=S)NC1=O)c(O)n3C(C)(C)C=C2C,5.22% (inactive),–
CC1(C)O[C@@H]2[C@H](O1)[C@@H](CO)O[C@H]2n1cc(Br)c(=O)[nH]c1=O,-17.6% (inactive),–
NCCCC[C@@H]1NC(=O)c2cc([N+](=O)[O-])cc(F)c2NCCCC[C@@H](C(N)=O)NC(=O)CNC1=O,-4.1% (inactive),–

SMILES,inhibition,inhibition (measured here: pilot screen replicate inhibition) [%]
O=C(NCc1ccco1)c1nnc(Cc2ccc(F)cc2)o1,2.07% (inactive),–
COc1ccc(-c2cc(-c3ccccc3)c(C#N)c(SCC(=O)O)n2)cc1,14% (inactive),–
N#Cc1c(-c2ccc(Cl)cc2)cc(-c2ccccc2)nc1SCC(=O)O,1.16% (inactive),–
O=C(O)c1cccc2c1/C(=N/Nc1ccc([N+](=O)[O-])cc1[N+](=O)[O-])c1ccccc1-2,20.5% (inactive),–
CC(=O)Nc1ccc(NC(=O)c2nc(S(=O)(=O)Cc3ccccc3)ncc2Cl)cc1,-50.4% (inactive),–
Cc1nnc(NC(=O)c2nc(S(=O)(=O)Cc3ccccc3C)ncc2Cl)s1,27.3% (inactive),–
Cc1ccc(NC(=O)c2nc(S(=O)(=O)Cc3ccccc3)ncc2Cl)cc1,-43.4% (inactive),–
CSc1ncc(Cl)c(C(=O)Nc2nnc(SC)s2)n1,5.42% (inactive),–
Cc1ccccc1CS(=O)(=O)c1ncc(Cl)c(C(=O)Nc2ccc(F)cc2)n1,-55.8% (inactive),–
Cc1cccc(CS(=O)(=O)c2ncc(Cl)c(C(=O)NCc3ccccc3)n2)c1,-74.2% (inactive),–
COC(=O)c1ccc(NC(=O)c2nc(S(=O)(=O)Cc3cccc(C)c3)ncc2Cl)cc1,-59.7% (inactive),–
Cc1nnc(NC(=O)c2nc(S(=O)(=O)Cc3ccccc3)ncc2Cl)s1,19.6% (inactive),–
O=C(c1cc(-c2ccc(Br)cc2)nc2ccccc12)N1CCC1,-2.19% (inactive),–
COc1ccccc1N1CCN(C(=O)c2oc3c(c2C)C(=O)CC(C)(C)C3)CC1,4.65% (inactive),–
O=C(N/N=C/C(Cl)=C\c1ccccc1)c1cnccn1,-6.4% (inactive),–
C=CC[C@H](CC(=O)N[C@H](CO)Cc1ccccc1)C(=O)N[C@@H](COC(=O)[C@H](CC=C)CC(=O)OC(C)(C)C)Cc1c[nH]c2ccccc12,-0.83% (inactive),–
COc1ccc(/C=C2/SC(=O)N(CCC(=O)Nc3ccc(S(=O)(=O)Nc4nccs4)cc3)C2=O)cc1,-5.09% (inactive),–
O=C(/C(=C(/[O-])c1ccccc1)[n+]1ccccc1)c1ccc([N+](=O)[O-])cc1,3.25% (inactive),–
CCCc1ncc(CN2CCCCC2C(=O)Nc2ccc(Oc3ccccc3)nc2)cn1 (stereo not drawn),-5.15% (inactive),–
CCCCn1c(N)c(N(C)C(=O)c2cn(-c3ccccc3)nc2-c2ccccc2)c(=O)[nH]c1=O,-2.61% (inactive),–
NS(=O)(=O)c1ccc2nc(NC(=O)Nc3ccc(F)cc3)sc2c1,-9.52% (inactive),–
O=C(Nc1ccc(Cl)c(S(=O)(=O)N2CCOCC2)c1)c1cccs1,-1.55% (inactive),–

SMILES,inhibition,inhibition (measured here: pilot screen replicate inhibition) [%]
CC(=O)Nc1ccc(NC(=O)c2nc(S(=O)(=O)Cc3cccc(C)c3)ncc2Cl)cc1,-42.6% (inactive),–
Cc1cccc(CS(=O)(=O)c2ncc(Cl)c(C(=O)Nc3c(C)cccc3C)n2)c1,-57.4% (inactive),–
O=C(Nc1ncccc1O)c1ccc2c(c1)OCO2,0.74% (inactive),–
Cc1cc(Cl)ccc1OCC(=O)Nc1ccccc1C(=O)N1CCOCC1,5.18% (inactive),–
O=C1CC(c2ccccc2)NC(=S)N1 (stereo not drawn),3.85% (inactive),–
O=C1NC(=S)NC1(c1ccccc1)c1ccccc1,-4.65% (inactive),–
CCCCSc1nc(O)c(C2OC(=O)c3c2ccc(OC)c3OC)c(=O)n1C (stereo not drawn),-5.49% (inactive),–
CCSc1nc(O)c(C2OC(=O)c3c2ccc(OC)c3OC)c(=O)n1CC (stereo not drawn),6.79% (inactive),–
CCCSc1nc(O)c(C2OC(=O)c3c2ccc(OC)c3OC)c(=O)n1-c1ccccc1 (stereo not drawn),11.7% (inactive),–
CCCCSc1nc(O)c(C2OC(=O)c3c2ccc(OC)c3OC)c(=O)n1-c1ccccc1 (stereo not drawn),17.6% (inactive),–
Cc1cc2c3c([nH]c2cc1S(=O)(=O)NCc1ccc(CN2CCCCCC2)o1)CCCC3=O,-7.25% (inactive),–
Cc1ccc(S(=O)(=O)N/N=C/c2ccc(O)c(O)c2)cc1[N+](=O)[O-],0.74% (inactive),–
CCN(CC)CCNC(=O)c1ccc(NC(=O)c2cc(S(=O)(=O)N3CCCCC3)ccc2N2CCOCC2)cc1,-2.25% (inactive),–
COc1ccc(-n2cccc2C=O)cc1,-11.6% (inactive),–
Cc1cc2nc3s/c(=C/c4ccc(-c5ccccc5C(=O)O)o4)c(=O)n3c2cc1C,-33.6% (inactive),–
CCOC(=O)CSc1nc(N)c(C#N)c(-c2ccc(OCC)cc2)c1C#N,-3.48% (inactive),–
COc1cc(/C=C2\C(C)=C(C#N)c3nc(N)c(C#N)c(C)c32)ccc1OCC(=O)O,-6.96% (inactive),–
Cc1cc2nc(/C(C#N)=C\c3ccc(-c4ccccc4C(=O)O)o3)[nH]c2cc1C,-2.36% (inactive),–
O=C1OC(c2ccccc2)=CC1=Cc1ccccc1O,-6.29% (inactive),–
CC1CCCC(NC(=O)C2N(CCCN3CCCC3)C(=O)C3C(C(=O)Nc4ccc(Cl)cc4)C4C=CC32O4)C1C (stereo not drawn),-9.14% (inactive),–
Cc1cc(C)cc(NC(=O)COC(=O)Cc2ccccc2F)c1,-2.95% (inactive),–
